Measured values reported in PubChem BioAssay (NCI).
The panel holds about 83,000 compounds, 20% with a hit somewhere; the sample as a whole holds those more often.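 Activity criterion: percent growth below 10, measured after cells in 96-well plates were exposed to a single compound concentration for 48 hours.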 A number with no mark means an inactive call. Activity calls are given as the source filed them.

system: MDA-MB-435 melanoma; test: NCI-60 one-dose screen, 48 h (100 = growth as untreated, 0 = no growth, -100 = all killed); conditions: 10 µM unless noted

Row | Compound | growth
1 | COc1cccc(C(=O)Nc2cccc(C#Cc3cccc4[nH]nc(N)c34)c2)c1 | 1.93% (active)
2 | CC1(C)[C@@H](O)CC[C@]2(C)[C@H]3CC[C@@H]4[C@H]5[C@H](C(=O)/C=C\c6ccncc6)CC[C@]5(O)CC[C@@]4(C)[C@]3(C)CC[C@@H]12 | 14.9%
3 | N#Cc1cccc(CN2CCc3ncn(Cc4ccc(Cl)cc4)c(=O)c3C2)c1 | 18.4%
4 | CCNC(=O)N1CCc2cc(OC)c(OCCc3ccc(OC)cc3)cc2C1c1ccc([N+](=O)[O-])cc1C (configuration not stated) | 14.5%

system: SW-620 colon; test: as above; conditions: 10 µM unless noted

Row | Compound | growth
5 | O=C(CN1CCN(c2cc(=O)n(-c3ccccc3)c3ccccc23)CC1)Nc1nc(-c2ccccc2)cs1 | 68.6%
6 | Cc1ccc(NC(=O)c2ccc(CN3CCOCC3)c(C(F)(F)F)c2)cc1Oc1ccc(-c2[nH]nc3ncnc(N)c23)cc1 | 110%
7 | Cc1ccc(NC(=O)CNc2cc(C(N)=O)cc(F)c2C)c(Cl)c1 | 96.8%
8 | COc1cc(C2N=C(NNc3ccccc3)NC(C)=C2C(C)=O)ccc1O (configuration not stated) | 82.1%
9 | CNc1ncc2cc(-c3ccc(-c4ncccc4F)cc3Cl)c(=O)n(CC3OCC(N)CO3)c2n1 (configuration not stated) | 99.1%
10 | Nc1cc(-c2c[nH]c3ccc(Br)cc23)nc2cc(-c3c[nH]c4ccc(Br)cc34)nn12 | 5.89% (active)
11 | Cc1cc2ncc(-c3cc4ccccc4c(N4CCN(C)CC4)n3)nc2cc1C | 1.46% (active)
12 | O=C(NCCn1ccnc1)c1ccc(-c2nc3ccc4[nH]ncc4c3c3c2CCCC3)cc1 | 57.4%
13 | N#C/C(=C\c1ccc(-c2ccc(Cl)cc2Cl)o1)c1ccc(F)cc1 | 93.5%
14 | COc1cc(Nc2c(C#N)cnn3cc(-c4cnn(CC(C)(C)O)c4)cc23)ccc1Cl | 56.5%
15 | C=C(C=O)[C@@H]1CC[C@]2(CO)CC[C@]3(C)[C@H](CC[C@@H]4[C@@]5(C)CCCNC(C)(C)[C@@H]5CC[C@]43C)[C@@H]12 | 1.41% (active)
16 | CC/C(=C/c1cc(OC)ccc1O)c1ccc2cc(OC)ccc2[o+]1 | 33.2%
17 | COc1c(N2CC3CCCNC3C2)c(F)cc2c(=O)c(C(=O)N/N=C/c3ccc4c(c3)OCO4)cn(C3CC3)c12 (configuration not stated) | 47.1%
18 | COc1cccc2cc(-c3cc4ccccc4[nH]3)/c(=N\NC(=O)c3ccc(Cl)cc3)oc12 | 38.3%
19 | C=CC(=O)N1CCC=C(c2cc3c(N[C@H](C)c4ccccc4)ncnc3[nH]2)C1 | 91.7%
20 | O=C(CSc1nc2ccccc2c(=O)n1-c1ccccc1)Nc1cccc(C(=O)/C=C/c2ccccc2)c1 | 90%
21 | c1cn2c(ccc3nc(-c4cn[nH]c4)c4c(c32)CCCC4)n1 | 61.2%
22 | O=S(=O)(NCCCNc1nccc(-n2cnc3ccccc32)n1)c1ccc(C(F)(F)F)cc1 | 106%
23 | COc1ccc(-c2cc(-c3ccc(Cl)cc3)c(C#N)c(=O)n2Cc2ccc(C(=O)O)cc2)cc1 | 94.8%

Row | Compound | growth
24 | COc1cc2c(cc1OC)C(Sc1ccc(C)cc1)c1c(nc(N)c(C#N)c1N)O2 (configuration not stated) | -36.6% (active)
25 | CCc1nn2c(C)cc(C)nc2c1Cc1ccc(/C=C/CN2CCN(CCOCCOCCN3CCN(C/C=C/c4ccc(Cc5c(CC)nn6c(C)cc(C)nc56)cc4)CC3)CC2)cc1 | -50.4% (active)
26 | Cc1noc(C)c1CSc1nc2ccccc2n1-c1ccccc1 | 94.5%
27 | COc1cccc2c1CN(C(=O)c1ccc(O)c(C(=O)N3Cc4ccc(OCCC[P+](c5ccccc5)(c5ccccc5)c5ccccc5)cc4C3)c1)C2 | 70.5%
28 | COc1ccc2c(c1)Oc1nc(N)c(C#N)c(N)c1C2Sc1ccc(C)cc1 (configuration not stated) | -49.5% (active)
29 | Nc1nc(-c2cccc([N+](=O)[O-])c2)c(N=Nc2cccc([N+](=O)[O-])c2)s1 | 18.5%
30 | Fc1ccc(-c2cc3nc(C(Cl)Cl)nc(-c4ccco4)n3n2)cc1 | 3.29% (active)
31 | CCN1CCN(Cc2ccc(C(=O)Nc3ccc(C)c(Oc4ccc(-c5[nH]nc6ncnc(N)c56)cc4)c3)cc2C(F)(F)F)CC1 | 115%
32 | Cc1ccc(-n2cc(/C=C/C(=O)c3ccc(O)cc3)c(-c3ccc(S(C)(=O)=O)cc3)n2)cc1 | 34%
33 | CCCn1cnc2c(c1=N)C(c1ccc(OC)cc1)c1sc3c(CC)cccc3c1O2 (configuration not stated) | 28.4%
34 | Cc1ccc(NC(=O)c2ccc(CN3CCN(C)CC3)cc2)cc1Oc1ccc(-c2[nH]nc3ncnc(N)c23)cc1 | 80.2%
35 | CC(=O)c1nnn(-c2c(C(=O)n3nc(C)cc3C)sc(=S)n2-c2ccccc2)c1C | 112%
36 | O=S(=O)(NCCNc1nccc(-n2cnc3ccccc32)n1)c1ccc(C(F)(F)F)cc1 | 83.5%
37 | NC(N)=Nc1ccc(Oc2cccc(Nc3cccc(C(F)(F)F)c3)c2)cn1 | -79.1% (active)
38 | Nc1nc(-c2cccc([N+](=O)[O-])c2)c(N=Nc2ccc(Br)cc2)s1 | -34.5% (active)
39 | COc1cccc(C(=O)Nc2cccc(C#Cc3cccc4[nH]nc(N)c34)c2)c1 | 34%
40 | CC1(C)[C@@H](O)CC[C@]2(C)[C@H]3CC[C@@H]4[C@H]5[C@H](C(=O)/C=C\c6ccncc6)CC[C@]5(O)CC[C@@]4(C)[C@]3(C)CC[C@@H]12 | 26.5%
41 | N#Cc1cccc(CN2CCc3ncn(Cc4ccc(Cl)cc4)c(=O)c3C2)c1 | 33.2%
42 | CCNC(=O)N1CCc2cc(OC)c(OCCc3ccc(OC)cc3)cc2C1c1ccc([N+](=O)[O-])cc1C (configuration not stated) | 23.8%
